Data: PubChem BioAssay AID492963 (The Scripps Research Institute Molecular Screening Center, 2010)
The whole screen tested about 1,100 compounds, of which about 420 (38%) were called active. Only a sample is shown. Values without a mark were called inactive. No stated cut-off is given here; in the data, active means inhibition above about 29%; inactive means the rest.

molecular target: Orexin/Hypocretin receptor type 1 (Homo sapiens) (UniProt O43613); experiment: OX1R (HCRTR1) antagonists, confirmation, fluorescence, CHO/OX1R cells, Fluo-8 calcium, orexin A (AID 492963); conditions: orexin A calcium Fluo-8 fluorescence, at 5 µM, active compounds read high;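 further: 0% = agonist challenge alone and 100% = reference antagonist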
Sequence (O43613 whole entry, looked up): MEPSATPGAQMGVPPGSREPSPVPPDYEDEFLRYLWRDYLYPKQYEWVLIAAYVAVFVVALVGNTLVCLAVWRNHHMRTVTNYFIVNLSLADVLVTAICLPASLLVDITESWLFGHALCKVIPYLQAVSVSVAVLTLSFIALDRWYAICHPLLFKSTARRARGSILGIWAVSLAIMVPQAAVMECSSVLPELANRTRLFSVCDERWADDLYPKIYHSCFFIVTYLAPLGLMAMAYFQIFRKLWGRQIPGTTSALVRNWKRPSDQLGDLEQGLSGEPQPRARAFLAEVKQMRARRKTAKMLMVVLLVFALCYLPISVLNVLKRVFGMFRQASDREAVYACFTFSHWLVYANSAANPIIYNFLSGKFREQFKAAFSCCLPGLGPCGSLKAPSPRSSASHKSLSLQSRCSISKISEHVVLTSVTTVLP

Row | SMILES | inhibition
1 | COc1ccc(N2CC(C(=O)NCCN3C(=O)S/C(=C\c4cccnc4)C3=O)CC2=O)c(OC)c1 (stereo not given) | 26.6%
2 | COc1ccc2[nH]cc(/C=C(/C#N)S(=O)(=O)c3ccccc3)c2c1 | 8.34%
3 | O=C(Nc1cccc(NC(=O)N2CCN(c3ccccc3)CC2)c1)N1CCN(c2ccccc2)CC1 | 37.3% (active)
4 | Cc1ccc(S(=O)(=O)N2CCN(c3ncnc4ccccc34)CC2)cc1 | 15%
5 | COc1cccc(/C=N/Nc2cc(C)nc(-c3ccccc3O)n2)c1O | 69.7% (active)
6 | NC(=O)C1=C[C@@H](c2ccc3c(c2)OCO3)C[C@@H](OCCCCO)O1 | 1.6%
7 | CC1(C)C2CC=C(/C=N/NC(=O)C3CC3)C1C2 (stereo not given) | -24.5%
8 | O=C(OC1CCOC1=O)c1ccc(-c2nc3ccccc3s2)s1 (stereo not given) | 43.4% (active)
9 | O=C(NC(Cc1c[nH]c2ccccc12)C(=O)N/N=C/c1ccc(Br)cc1)c1cccs1 (stereo not given) | 55.8% (active)
10 | Cc1cc(C(=O)NC2CCCc3c2cnn3-c2cccc(C)c2C)c(C)o1 (stereo not given) | 27.6%
11 | Cc1cccc(NC(=O)Nc2cccc(Oc3c(F)c(F)c(F)c(F)c3F)c2)c1 | 12.1%
12 | Cc1cc(N2CCCC2=O)cc(C)c1S(N)(=O)=O | 1.01%
13 | N#CC(=C1SC=CS1)c1nc(-c2ccccc2)cs1 | 87.3% (active)
14 | CC(=O)Nc1cccc(OCC(=O)/C=C2\N(C)c3ccccc3C2(C)C)c1 | 15.6%
15 | CCOC(=O)c1c(-c2ccc(C)cc2C)csc1NC(=O)CSc1nnnn1C | -17.1%
16 | O=C(CCCN1CCc2[nH]c3ccc(F)cc3c2C1)c1ccc(F)cc1 | 26.4%
17 | Nc1nc(COC(=O)CCC(=O)c2ccc(Cl)cc2)nc(Nc2ccccc2)n1 | 19.1%
18 | COc1cccc(C(=O)NC(=O)Nc2nc(C)cc(C(F)(F)F)n2)c1 | 35% (active)
19 | COc1ccc(/C=C/C(=O)c2ccc(NS(=O)(=O)c3ccc(C)cc3)cc2)cc1O | 42.2% (active)
20 | c1coc(CNc2ncnc3ccccc23)c1 | 24.7%
21 | CC(C)(C)NC(=O)CN(C(=O)c1csnn1)c1ccccc1-c1ccccc1 | 18.8%
22 | COc1cc2ccccc2cc1C(=O)Nc1ccc(N2CCOCC2)cc1 | -1.28%

Row | SMILES | inhibition
23 | N/C(=N\OC(=O)Nc1ccc(Cl)c(Cl)c1)c1ncc(C(F)(F)F)cc1Cl | 29% (active)
24 | CCCc1nc2c(c(=O)c3ccccc3n2C)c(=O)n1C1CCCCCC1 | 9.14%
25 | C/C(N)=C(/C#N)C(=O)COC(=O)c1cc(-c2ccc(C)cc2)nc2ccccc12 | -4.02%
26 | Cn1c(N)c(C(=O)COC(=O)c2ccc3ccccc3c2)c(=O)n(C)c1=O | 30.5% (active)
27 | S=c1[nH]nc(-c2cc(-c3ccccc3)n[nH]2)n1/N=C/c1c2ccccc2cc2ccccc12 | 38.1% (active)
28 | Cc1ccc2c(C)c(C(=O)N(C)CCC3CCCCO3)oc2c1C (stereo not given) | -17.4%
29 | CCCCCCCC(=O)NC(Nc1ccccc1OC)C(Cl)(Cl)Cl (stereo not given) | -23.5%
30 | Cc1ccc(NC(=O)COc2ccc(-n3ccnc3)cc2)cc1Cl | 22.1%
31 | COc1ccccc1CNC(=O)C1CCCN(S(=O)(=O)c2cccc3cccnc23)C1 (stereo not given) | -1.33%
32 | Cc1cc(C)cc(NC(=O)C2CCCN2S(=O)(=O)c2cccc3cccnc23)c1 (stereo not given) | 62.9% (active)
33 | CCOc1cc(/C=C(\C#N)c2nc(-c3cccs3)c(NC(C)=O)s2)ccc1O | 18%
34 | CCCN(CC(=O)Nc1ccccc1OC)C(=O)CCC(=O)c1ccc(F)cc1 | 1.45%
35 | COCc1c(C(=O)OCC(=O)Nc2ccc(OC(F)F)cc2)oc2ccccc12 | 26.3%
36 | CCOC(=O)c1cccc(NC(=O)CN(c2ccc(C)cc2)S(=O)(=O)c2c(C)noc2C)c1 | 5.21%
37 | CCC(=O)N(C)C(c1ccccc1Cl)c1nnnn1-c1c(C)cccc1C (stereo not given) | 21.7%
38 | CC1CCCN(CC(O)COCc2ccccc2)C1 (stereo not given) | 5.05%
39 | O=C1C=C(c2ccc(Cl)cc2)C(=O)N1Nc1ccccc1 | 57% (active)
40 | CCOC(=O)N1CCN(C(=O)c2ccc(S(=O)(=O)Nc3cccc(C(F)(F)F)c3)cc2)CC1 | 15.2%
41 | COc1cccc(/C=N/NC(=O)c2[nH]nc3c2CCc2ccccc2-3)c1O | 20.3%
42 | N#C/C(=C/c1ccc(N2CCCCC2)o1)C(=O)NCCc1c[nH]c2ccccc12 | 48.7% (active)
43 | O=C(Nc1cccc2cccnc12)c1cccc(N2C(=O)CCC2=O)c1 | 33.2% (active)
44 | Cc1ccccc1S(=O)(=O)N1[C@@H](c2cccc(Cl)c2)C(C(=O)O)=CC[C@H]1c1ccc(Cl)cc1 | 43.3% (active)

Row | SMILES | inhibition
45 | C=CCn1c(SCC(=O)Nc2nc3ccccc3s2)nnc1-c1ccccc1O | 48% (active)
46 | CCCCC(=O)NNC(=S)NC(=O)C(c1ccccc1)c1ccccc1 | 58.6% (active)
47 | CCOc1ccc(CCNC(=O)C(CC)n2nc(C)n3c(cc4sccc43)c2=O)cc1OCC (stereo not given) | 25.3%
48 | O=C1c2ccccc2S(=O)(=O)N1CC(O)Cn1c2ccccc2c2ccccc21 (stereo not given) | 29.4% (active)
49 | CCn1c(SCC(=O)c2ccc3ccccc3c2)nnc1-c1cccs1 | 29.5% (active)
50 | CCc1ccccc1OCC(=O)Nc1ccc(C)c(S(=O)(=O)N2CCCCCC2)c1 | 5.4%
51 | COc1cc(CN2CC(C)CC(C)C2)cc([N+](=O)[O-])c1O (stereo not given) | -4.4%
52 | O=C(N/N=C/c1sc(N2CCCCC2)nc1-c1cccs1)c1cccnc1 | 48.1% (active)
53 | CC(Oc1ccc2ccccc2c1)C(=O)NNC(=S)NC(=O)c1ccco1 (stereo not given) | 5.25%
54 | S=C(NCc1ccc(Cl)cc1)NC12CC3CC(CC(C3)C1)C2 | 10.8%
55 | Cc1cc(-c2ccc(C)c(S(=O)(=O)NC(C)Cc3ccco3)c2)on1 (stereo not given) | 0.43%
56 | Cc1cccc(NS(=O)(=O)c2cccc(C(=O)NNC(=O)c3ccccc3O)c2)c1 | 14.2%
57 | CCOc1ccc(/C=C/C(=O)OCC(=O)c2ccccc2OC)cc1OC | 36.1% (active)
58 | COc1ccc2sc(-c3ccc(N(C)C)cc3)c(C#CCO)c2c1 | 25.9%
59 | CCOC(=O)N1CCN(c2cc(C)c([N+](=O)[O-])cc2F)CC1 | 17.3%
60 | COC(=O)c1sccc1NC(=O)CSc1ccccc1NS(=O)(=O)c1cc(Cl)ccc1Cl | 21.5%
61 | CN(c1ccccc1)S(=O)(=O)c1cccc(NC(=O)Cc2ccc(Cl)cc2)c1 | 26%
62 | O=C(N/N=C/c1c(Cl)[nH]c2ccccc12)c1sc2ccccc2c1Cl | 79% (active)
63 | N#C/C(=C1\CCCN1)c1nc(-c2ccccc2)cs1 | 40% (active)
64 | N#Cc1nc(-c2cccc3ccccc23)oc1N | 40.6% (active)
65 | O=C(Cn1[nH]c(=O)c2ccccc2c1=O)Nc1cccc(-c2nnc3n2CCCCC3)c1 | 24.9%
